A selection: hits, their analogues and other compounds. The true share with any hit is near 21%.
NS1 function inh: qHTS Assay for Inhibitors of Influenza NS1 Protein Function | Potency, µM (highest dose often 46.1 µM), inactives show at the highest dose activity, positive = more growth | actives 0.4% (n = 270,000) | AID 2326, 2010; calls by dose curve; further: potency means the concentration at half of the fitted maximal effect; actives are rising curves; nearly all actives have a fitted effect of over 50% in size
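Read-out: OD600 growth recovery of NS1-expressing budding yeast. Cells grown overnight at 30C in -URA glucose medium, washed, resuspended and diluted 1:100 in 2% galactose assay medium, pH 6.0. Same strain lacking NS1 served as positive control.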
FBPA Giardia inh: qHTS Assay for Inhibitors of Fructose-1,6-bisphosphate Aldolase from Giardia Lamblia. A8B2U2. purified Giardia FBPA. Potency, µM (top dose mostly 59.6 µM), for the others: at the highest dose activity, negative = inhibition, actives largely listed as inhibitors. actives 0.71% (n = 290,000). AID 2451, 2010; further: potency means the concentration at half of the fitted maximal effect; on the % scale 0 is the no-effect control and ±100 the full control effect; nearly all actives have a fitted effect of over 55% in size
Target sequence (A8B2U2 whole entry, looked up): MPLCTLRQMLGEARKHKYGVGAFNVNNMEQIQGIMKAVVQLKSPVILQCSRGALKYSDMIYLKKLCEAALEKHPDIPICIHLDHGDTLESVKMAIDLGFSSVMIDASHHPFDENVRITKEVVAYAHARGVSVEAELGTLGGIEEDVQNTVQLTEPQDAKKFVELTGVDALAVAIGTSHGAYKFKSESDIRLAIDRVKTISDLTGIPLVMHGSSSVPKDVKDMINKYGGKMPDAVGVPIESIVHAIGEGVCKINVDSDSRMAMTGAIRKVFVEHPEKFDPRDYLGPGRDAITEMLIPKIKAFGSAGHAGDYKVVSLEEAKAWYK
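40 nM FBPA preincubated 10 min at RT with compound (up to 57.5 uM final), then substrate plus GAPDH/TPI/NAD/arsenate coupling and diaphorase/resazurin added. Fluorescence read after 20 min at RT, 525/598 nm.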
CHX counter: Cycloheximide Counterscreen for Small Molecule Inhibitors of Shiga Toxin. cell reporter, cycloheximide protein synthesis inhibition counterscreen. max response, %. actives 12% (n = 300,000); in the data active means max response mostly above about 13%, no sharp cut-off; inactive means mostly below about 14%; further: read at 38.3 µM for the half of the compounds with a filed dose; 0% is about no effect
Shiga inhibitor: A qHTS for Small Molecule Inhibitors of Shiga Toxin; Vero cells, Shiga toxin protein synthesis inhibition reporter; inhibition, % at 38.7 µM; actives 9.2% (n = 290,000); in the data active means inhibition mostly above about 28%, no sharp cut-off; inactive means mostly below about 43%; further: 0% is about no effect
Pf growth 96h: Primary qHTS for delayed death inhibitors of the malarial parasite plastid, 96 hour incubation; P. falciparum luciferase reporter growth, 96 h; Potency, µM (top dose mostly 28.7 µM), for inactives: at the top dose activity change, negative = inhibition, usual class: inhibitors; actives 6.9% (n = 320,000); AID 504834, 2011; further: potency means the concentration at half of the fitted maximal effect; on the % scale 0 is the no-effect control and ±100 the full control effect
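Luminescence readout: decreased luciferase signal marks inhibited growth of reporter-expressing P. falciparum in infected red cells (2% hematocrit, 0.05% parasitemia final), exposed to compound two generations (96 h, 37 C, 5% CO2).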
Pf growth 48h: Primary qHTS for delayed death inhibitors of the malarial parasite plastid, 48 hour incubation. Potency, µM (highest dose often 28.7 µM), for inactives: at the highest dose activity change, negative = inhibition, hits mostly inhibitors. AID 504832, 2011. P. falciparum luciferase growth in erythrocytes, 48 h. actives 5.9% (n = 310,000); further: potency means the concentration at half of the fitted maximal effect; on the % scale 0 is the no-effect control and ±100 the full control effect
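Firefly luciferase activity from engineered P. falciparum reports growth; inhibitors lower the luminescent signal. Cultures contained 2% hematocrit erythrocytes at 0.1% final parasitemia.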
* hit, by the source's call. Unless noted, the call rests on the fitted dose curve; in most records, active means well fitted curve in the direction sought with a large enough effect; inconclusive means small, poorly fitted or top-dose-only effect, or another doubt; inactive means no such curve, though single readings can be large; an effect the other way counts as inactive or inconclusive.

Screening Cc1cnc(C(=O)OCC(=O)c2csc(N3CCCCC3)n2)cn1 returned NS1 function inh 5%, FBPA Giardia inh -22%, CHX counter 51*, Shiga inhibitor 36, Pf growth 96h -16% and Pf growth 48h -17%.
`CCn1c(SCc2ccc(F)cc2)nnc1C1CCN(S(=O)(=O)c2ccc(OC)cc2)CC1` gave NS1 function inh -12%, FBPA Giardia inh 0%, CHX counter -1, Shiga inhibitor -2, Pf growth 96h 8.3µM* and Pf growth 48h 12µM*.
`Cc1ccc2cc(CN(CCN3CCCC3)C(=O)Nc3ccccc3)c(=O)[nH]c2c1C` gave NS1 function inh -4%, FBPA Giardia inh -12%, CHX counter -3, Shiga inhibitor -3, Pf growth 96h inconclusive and Pf growth 48h 10µM*.
COC(=O)c1cc(S(=O)(=O)Nc2cc(OC)cc(OC)c2)c[nH]1 was read as NS1 function inh -4%, FBPA Giardia inh -4%, CHX counter -4, Shiga inhibitor -5, Pf growth 96h inconclusive and Pf growth 48h 8%.
For COc1cccc(N(CC(=O)N2CCCC2)S(C)(=O)=O)c1 the results were NS1 function inh -1%, FBPA Giardia inh -14%, CHX counter -3, Pf growth 96h inconclusive and Pf growth 48h 21%.
Screening C/C(=N\Nc1ccc(F)cc1F)c1ccc(N2CCOCC2)cc1 returned FBPA Giardia inh -9%, CHX counter 24*, Shiga inhibitor 16, Pf growth 96h 76% and Pf growth 48h 41%.
O=C(Nc1ccc(Cl)cc1)c1ccc(CN2CCc3ccccc3C2)cc1 was read as NS1 function inh -7%, FBPA Giardia inh -7%, CHX counter 19, Shiga inhibitor 15, Pf growth 96h inconclusive and Pf growth 48h -4%.
Screening CCOC(=O)C1=C(C)c2ccccc2N(C(=O)OC)C1(C)C(=O)OCC (stereo unspecified) returned FBPA Giardia inh inconclusive, CHX counter 7 and Shiga inhibitor inactive.
CCOc1ccc(CC(=O)Nc2nccs2)cc1 was read as FBPA Giardia inh 0%, CHX counter 20*, Shiga inhibitor 12, Pf growth 96h 32% and Pf growth 48h 3%.
For O=C(c1cc(-c2cccc(Cl)c2)nc2ccccc12)N1CCCC1 the results were NS1 function inh -51%, FBPA Giardia inh 0%, CHX counter -1, Shiga inhibitor -8, Pf growth 96h -1% and Pf growth 48h inconclusive.
Screening Cc1ccc(NC(=O)CS(=O)CC(=O)N(CC(=O)NC(C)(C)C)c2cccc(C)c2C)cc1 (stereo unspecified) returned NS1 function inh -4%, FBPA Giardia inh 1%, CHX counter -4, Shiga inhibitor -11, Pf growth 96h -1% and Pf growth 48h -3%.
For COc1cc(OC)cc(-c2nnc(Nc3nc4c(F)cccc4s3)o2)c1 the results were NS1 function inh -1%, FBPA Giardia inh inconclusive, CHX counter 5, Shiga inhibitor 14, Pf growth 96h 12µM* and Pf growth 48h -3%.
`Cc1nc2ccccn2c1C(=O)NNC(=S)Nc1ccc(Cl)cc1` gave NS1 function inh -17%, FBPA Giardia inh inconclusive, CHX counter -1, Shiga inhibitor 19*, Pf growth 96h -14% and Pf growth 48h -4%.
Screening O=C(NC1(O)C(=O)c2ccccc2C1=O)c1ccccc1 returned NS1 function inh 5%, FBPA Giardia inh inconclusive, CHX counter -2, Shiga inhibitor -3, Pf growth 96h -20% and Pf growth 48h -6%.
Screening O=C(CSc1nnc(Cn2c(=O)sc3ccccc32)n1-c1ccccc1)Nc1nccs1 returned NS1 function inh -57%, FBPA Giardia inh -1%, CHX counter 9, Shiga inhibitor 8, Pf growth 96h 4.7µM* and Pf growth 48h inconclusive.
Cc1cc(C)nc(NC(=O)c2cccs2)c1 was read as NS1 function inh -4%, FBPA Giardia inh -14%, CHX counter 21*, Pf growth 96h inconclusive and Pf growth 48h 64%.
For N/C(CN1CCCC1=O)=N\OC(=O)c1ccccc1Cl the results were NS1 function inh -8%, FBPA Giardia inh 0%, CHX counter 26*, Shiga inhibitor 16, Pf growth 96h inconclusive and Pf growth 48h 60%.
Screening CCn1c(NCc2cc(Cl)ccc2O)nc2ccccc21 returned NS1 function inh inconclusive, FBPA Giardia inh -13%, CHX counter 6, Shiga inhibitor 2, Pf growth 96h 5.2µM* and Pf growth 48h 7.4µM*.
Screening CC/C(=N\NC(=O)c1c(C)nc2ccccn12)c1ccccc1 returned NS1 function inh -2%, FBPA Giardia inh 5%, CHX counter 1, Shiga inhibitor -5, Pf growth 96h inconclusive and Pf growth 48h 9%.
CC(C)(C)SCCNC(=O)Nc1ccccc1 was read as NS1 function inh -7%, FBPA Giardia inh 6%, CHX counter 21*, Shiga inhibitor 19*, Pf growth 96h 29% and Pf growth 48h 40%.
`Cc1ccc(-n2ncc3c2CCCC3NC(=O)c2ocnc2C)cc1C` (stereo unspecified) gave NS1 function inh -5%, FBPA Giardia inh -4%, CHX counter 5, Shiga inhibitor -10, Pf growth 96h 31% and Pf growth 48h -16%.
O=S(=O)(Nc1ccc(N2CCOCC2)cc1)c1ccc(F)cc1F was read as NS1 function inh 17%, FBPA Giardia inh -6%, CHX counter -2, Shiga inhibitor -6, Pf growth 96h 2% and Pf growth 48h 46%.
Screening COc1cc(NC(=S)NC(C)(C)C)c(OC)cc1Cl returned NS1 function inh -12%, FBPA Giardia inh -5%, CHX counter -2, Shiga inhibitor 15, Pf growth 96h inconclusive and Pf growth 48h inconclusive.
Screening COc1ccc(OC)c(-n2nnnc2SCC(=O)Nc2ccc3c(c2)OCCO3)c1 returned NS1 function inh 0%, FBPA Giardia inh 3%, CHX counter -1, Shiga inhibitor -1, Pf growth 96h 10µM* and Pf growth 48h 31%.
For CNc1c(NS(=O)(=O)c2ccc3c(c2)CCCC3)c(=O)oc2ccccc12 the results were NS1 function inh -9%, FBPA Giardia inh 7%, CHX counter 5, Shiga inhibitor -17, Pf growth 96h 9% and Pf growth 48h 5%.
Screening CSCCC(NC(=O)c1ccccc1Cl)C(=O)NC1CCN(Cc2ccccc2)CC1 (stereo unspecified) returned NS1 function inh -2%, CHX counter 5, Shiga inhibitor -4, Pf growth 96h -21% and Pf growth 48h 50%.
For CC1CCN(S(=O)(=O)c2ccc3c(c2)N(CC(=O)N(C)Cc2ccco2)C(=O)CO3)CC1 the results were NS1 function inh -15%, FBPA Giardia inh 3%, CHX counter 7, Shiga inhibitor -1, Pf growth 96h inconclusive and Pf growth 48h inconclusive.
Screening Cc1ccc(CN2C(=O)C3CCCN3c3ccc(C#N)cc32)cc1 (stereo unspecified) returned NS1 function inh 14%, FBPA Giardia inh 1%, CHX counter 1, Shiga inhibitor -4, Pf growth 96h 1.7µM* and Pf growth 48h inconclusive.

High-throughput results: PubChem BioAssay, National Center for Advancing Translational Sciences (NCATS)
